# Laboratory results: PubChem BioAssay (NCATS)
# Several values for one entry are separate records, joined by “and”; a condition that tells them apart may be missing. Identical values can stand only once. Results filed as inconclusive are left out. The source holds several records for some structures; these can differ, active in one and inactive in another. Activity calls are given as the source filed them. Unless noted, the call rests on the fitted dose curve; in most records, active means well fitted curve in either direction with a large enough effect (not every such curve was filed as active); inconclusive means small, poorly fitted or top-dose-only effect, or another doubt; inactive means flat fitted curve, though single readings scatter.
# Columns and labels:
# [1] = AP1 Signaling Pathway (AID 357); details: ME-180 (cervical carcinoma) AP-1-bla reporter, EGF-induced, beta-lactamase ratio, 5 h; further: on the % scale 0 is the no-effect control and ±100 the full control effect
# Procedure, shortened: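 AP-1-bla ME-180 cells with beta-lactamase reporter under AP-1 response element, stimulated with EC50 EGF; compounds titrated, 5 hours at 37 degrees Celsius. CCF4 read at 460/530 nm ratio; positive and negative modulators judged by AC50.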
# [2] = NFAT Signaling Pathway (AID 444); details: Jurkat NFAT-bla M1, carbachol, beta-lactamase ratio, 5 h;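 further: carbachol stimulus at about its EC50 of 1 µM final; on the % scale 0 is the no-effect control and ±100 the full control effect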
# Procedure, shortened: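 Jurkat cells with NFAT-driven β-lactamase reporter and co-expressed M1 receptor, stimulated with carbachol (final 1 uM, ~EC50), compound titration, 5 h at 37 °C. CCF4 loaded 1 h at RT; 460/530 nm ratio gave %activity and AC50.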
# [3] = target: Cytochrome P450 1A2 (Homo sapiens) (UniProt P05177); experiment: p450-cyp1a2 (AID 410; calls by dose curve; further: potency means the concentration at half of the fitted maximal effect;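 on activity change, negative = inhibition: -100% = full effect of reference inhibitor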); details: recombinant CYP1A2, luciferin-ME demethylation, luminescence; series mostly up to 25.6 µM
# Cytochrome P450 1A2 (Homo sapiens), sequence (P05177 whole entry, looked up): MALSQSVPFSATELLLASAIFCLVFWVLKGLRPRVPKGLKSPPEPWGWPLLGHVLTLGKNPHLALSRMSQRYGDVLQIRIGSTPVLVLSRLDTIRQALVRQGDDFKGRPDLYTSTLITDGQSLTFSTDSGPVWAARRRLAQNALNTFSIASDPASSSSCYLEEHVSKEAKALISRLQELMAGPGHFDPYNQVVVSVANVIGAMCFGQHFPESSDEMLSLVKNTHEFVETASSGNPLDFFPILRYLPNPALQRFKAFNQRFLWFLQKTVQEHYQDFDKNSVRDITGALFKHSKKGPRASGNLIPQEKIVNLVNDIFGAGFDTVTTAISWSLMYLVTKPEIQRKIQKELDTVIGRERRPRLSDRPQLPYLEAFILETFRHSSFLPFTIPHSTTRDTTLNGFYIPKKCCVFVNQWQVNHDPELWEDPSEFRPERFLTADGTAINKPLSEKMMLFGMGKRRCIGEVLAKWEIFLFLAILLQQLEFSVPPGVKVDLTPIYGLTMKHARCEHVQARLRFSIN
# Procedure, shortened: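 Luminescent readout of luciferin formed from Luciferin-ME by human CYP1A2; data normalized against complete inhibition by 57 uM furafylline. Enzyme 20nM, substrate 100uM at Km, 100mM KPO4 buffer, 60 min reaction at room temperature.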
# [4] = at 17.2 µM (top of the series) unless noted
structure (smiles),measurement,setting,value
O=C1NC(c2cccc([N+](=O)[O-])c2)=CCN1c1ccccc1O,"activity change, negative = inhibition",[1]; [4],-12.2% [at 38 µM] (inactive)
same,"activity change, negative = inhibition",[2]; at 38 µM (top of the series),4.96% (inactive)
CN(C(=O)C(Cl)Cl)c1ccc(OC(=O)c2ccco2)cc1,"activity change, negative = inhibition",[1]; [4],4.41% (inactive) and 1.4% (inactive)
same,Potency,[3],inactive
same,"activity change, negative = inhibition",[2]; at 17.2 µM (top of the series),3.31% (inactive) and -29.1% (inactive)
CC(=O)Nc1c(I)c(NC(C)=O)c(I)c(C(=O)O)c1I,"activity change, negative = inhibition",[1]; [4],-1.8% (inactive)
same,"activity change, negative = inhibition",[2]; at 17.2 µM (top of the series),-7.63% (inactive)
CCOC(=O)NNc1nncc2ccccc12,"activity change, negative = inhibition",[1]; [4],-6.72% (inactive)
same,Potency,[3],5.01 µM (active)
same,"activity change, negative = inhibition",[2]; at 17.2 µM (top of the series),1.79% (inactive)
NC(N)=NCCCCN=C(N)N,"activity change, negative = inhibition",[1]; at 17.2 µM (top of the series),10.4% (inactive)
same,"activity change, negative = inhibition",[1]; at 38 µM (top of the series),-0.239% (inactive)
same,"activity change, negative = inhibition",[2]; at 17.2 µM (top of the series),8.46% (inactive)
same,"activity change, negative = inhibition",[2]; at 38 µM (top of the series),-22% (inactive)
O=C(CCCCC(=O)Nc1c(I)cc(I)c(C(=O)O)c1I)Nc1c(I)cc(I)c(C(=O)O)c1I,"activity change, negative = inhibition",[1]; [4],2.09% (inactive)
same,Potency,[3],inactive
same,"activity change, negative = inhibition",[2]; at 17.2 µM (top of the series),0.68% (inactive)
CC(NCCC(c1ccccc1)c1ccccc1)c1ccccc1 (configuration not stated),"activity change, negative = inhibition",[1]; [4],12.2% (inactive)
COc1ccccc1N1CCN(CCN2C(=O)CC3(CCCC3)CC2=O)CC1,"activity change, negative = inhibition",[1]; [4],-25.1% [at 38 µM] (inactive)
same,Potency,[3],31.6 µM (active) and inactive
same,"activity change, negative = inhibition",[2]; at 38 µM (top of the series),-25.7% (inactive)
CCCCCC(=O)O[C@]1(C(C)=O)CC[C@H]2[C@@H]3CCC4=CC(=O)CC[C@]4(C)[C@H]3CC[C@@]21C,"activity change, negative = inhibition",[1]; [4],-2.44% (inactive)
Cc1ncc(CO)c(CO)c1O,"activity change, negative = inhibition",[1]; [4],-2.02% (inactive)
same,Potency,[3],inactive
CN(C)c1cc2c(Nc3ccc4c(cnn4Cc4ccccc4)c3)ncnc2cn1,"activity change, negative = inhibition",[1]; [4],-107% [at 38 µM] (active)
same,Potency,[3],7.94 µM (active)
CC(=O)[C@@]1(O)CC[C@H]2[C@@H]3C[C@H](C)C4=CC(=O)CC[C@]4(C)[C@H]3CC[C@@]21C,"activity change, negative = inhibition",[1]; [4],16% (inactive)
same,"activity change, negative = inhibition",[2]; at 17.2 µM (top of the series),19.2% (inactive)
C[N+](C)(C)CCO,"activity change, negative = inhibition",[1]; [4],0.911% [at 38 µM] (inactive)
same,Potency,[3],inactive
same,"activity change, negative = inhibition",[2]; at 38 µM (top of the series),2.35% (inactive)
CC1(C)O[C@@H]2C[C@H]3[C@@H]4C[C@H](F)C5=CC(=O)C=C[C@]5(C)[C@@]4(F)[C@@H](O)C[C@]3(C)[C@]2(C(=O)CO)O1,"activity change, negative = inhibition",[1]; [4],-7.62% (inactive)
same,"activity change, negative = inhibition",[2]; at 17.2 µM (top of the series),22.4% (inactive)
OC(CCCN1CCCCC1)(c1ccccc1)c1ccccc1,"activity change, negative = inhibition",[1]; [4],26.6% (inactive)
same,Potency,[3],inactive
O=C(O)c1ccccc1S,"activity change, negative = inhibition",[1]; [4],-3.14% (inactive)
same,"activity change, negative = inhibition",[2]; at 17.2 µM (top of the series),24.8% (inactive)
